The values that follow come from PubChem BioAssay (NCATS).

Results filed as inconclusive are left out. Activity calls are given as the source filed them. The call rests on the fitted dose curve; in most records, active means well fitted inhibition curve with a large enough effect; inconclusive means small, poorly fitted or top-dose-only effect, or effect the other way; inactive means flat fitted curve, though single readings scatter.

Sequence of ATP-dependent 6-phosphofructokinase (Trypanosoma brucei brucei) (O15648 whole entry, looked up): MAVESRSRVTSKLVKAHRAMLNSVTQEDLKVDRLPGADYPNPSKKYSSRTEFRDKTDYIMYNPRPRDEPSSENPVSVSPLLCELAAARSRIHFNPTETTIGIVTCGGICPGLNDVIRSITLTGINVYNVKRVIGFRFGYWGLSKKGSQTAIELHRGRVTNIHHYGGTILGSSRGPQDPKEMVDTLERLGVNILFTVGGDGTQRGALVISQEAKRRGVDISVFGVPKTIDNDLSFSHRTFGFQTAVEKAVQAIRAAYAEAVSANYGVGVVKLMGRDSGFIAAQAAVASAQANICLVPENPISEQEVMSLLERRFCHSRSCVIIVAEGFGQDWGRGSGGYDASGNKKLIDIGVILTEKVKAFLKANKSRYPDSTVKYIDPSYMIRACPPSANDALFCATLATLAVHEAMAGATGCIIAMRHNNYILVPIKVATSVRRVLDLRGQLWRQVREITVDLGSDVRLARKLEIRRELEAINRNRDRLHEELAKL

For this experiment, the target named is ATP-dependent 6-phosphofructokinase (Trypanosoma brucei brucei) (UniProt O15648). Description: qHTS Assay to Find Inhibitors of T. brucei phosphofructokinase: hit validation (AID 492961).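 Further: luminescence reports ADP formed as PFK phosphorylates fructose-6-phosphate with ATP.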 As to conditions: T. brucei PFK, ADP-Glo luminescence; series mostly up to 51.4 µM; activity change, negative = inhibition: at the top concentration. An excerpt:
NIH Molecular Libraries Probe Production Network [MLPCN] NIH Chemical Genomics Center [NCGC] Grant: 1 R03 MH092153-01 PI Name: Malcolm Walkinshaw, University of Edinburgh NCGC Assay Overview: Various species of the protozoan family Trypanosomatidae are responsible for a range of serious human diseases in tropical and subtropical areas of the world. […] Many of the disorders caused by trypanosomatids are fatal if left untreated, but most currently used drugs are inefficient and toxic. […] Oxidative metabolism involving the mitochondrial tricarboxylic acid cycle and oxidative phosphorylation are repressed in these parasites, and recent RNA interference (RNAi) experiments have shown that even partial depletion of certain individual glycolytic enzymes can lead to the death of cultured parasites. One such glycolytic enzyme, phosphofructokinase (PFK), catalyzes the formation of fructose-1,6-bisphosphate (F1,6BP) and ADP from fructose-6-phosphate (F6P) and ATP, and in many metabolic circumstances makes an important contribution to the control of flux through the glycolytic pathway. As a specific glycolytic target, PFK is particularly attractive as it catalyzes the first irreversible step in glycolysis, and structural and kinetic studies have shown very substantial and essential differences from corresponding host enzymes, allowing for the discovery of parasite-selective inhibitors. The goal of this screen is to find small-molecule inhibitors of T. brucei PFK using a biochemical assay that measures PFK activity as a function of ADP production. A luminescence-based assay for T. brucei PFK activity has been developed which uses luciferase to detect production of ADP. Traditional luciferase-based nucleotide detection reagents rely on ATP production as a direct substrate for the luciferase reaction; however, PFK catalyzes the transfer of a phosphate from ATP to F6P, resulting in the net depletion of ATP. To directly measure the ADP product of the PFK reaction, we used the ADP-Glo detection kit (Promega), which utilizes two separate reactions to 1) deplete all remaining uncatalyzed ATP and 2) convert all remaining ADP to ATP, which is then detected through a traditional luciferase-coupled reaction. Compounds were screened as a concentration-titration series that ranged from 57 uM to 0.7 nM.
NCGC Assay Protocol Summary: Substrate buffer was dispensed into white, solid 1536-well plates at 3uL/well in 0.1M triethanolamine (TEA) buffer, pH 8.0, containing final concentrations of 5 mM MgCl2, 0.01% Tween20, 0.5 mM fructose-6-phosphate (F6P) and 0.1mM ATP. Then, 23 nL of compounds or DMSO were delivered to each well using a pin tool. One uL T. brucei PFK (0.1M TEA, 0.01% Tween20, 0.1% bovine serum albumin (BSA) and 1.25nM PFK, final concentrations) was then dispensed, and plates were incubated at room temperature for 45 min. The luminescent detection reagent, ADP-Glo (Promega), was then added in two steps: the first reagent, ADP-Glo (which converts remaining uncatalyzed ATP), was added at 2.5uL/well and incubated for ten minutes at room temperature, and the second component, Kinase Detection reagent (which converts ADP to ATP as a substrate for luciferase-based luminescence), was added immediately after at 5uL/well, followed by one final ten minute room temperature incubation. The plates were measured on a ViewLux plate reader for luminescent signal using a clear filter with a one second exposure. The %Activity was determined from the corrected luminescence values. As no specific T. brucei PFK inhibitors have been identified in the literature, 1x (1.25nM) and 0x PFK enzyme controls (untreated) were included to normalize %Activity of identified inhibitors; 0x enzyme values corresponded to 100%Activity (full inhibition), while 1x PFK enzyme values were used to normalize 0%Activity (no inhibition). Concentration-response curves were fitted to the signals arising from the resulting luminescence. […]
Background: Quantitative high-throughput screening tests each substance at several concentrations.
On to `CC(C)OC(=O)Nc1ccc2nc(-c3cscn3)[nH]c2c1`, for which the “activity change, negative = inhibition” value is 0% (inactive).

For the molecule `C/C(=C\C(=O)OCCCCCCCCC(=O)O)C[C@@H]1OC[C@H](C[C@@H]2O[C@H]2[C@@H](C)[C@H](C)O)[C@@H](O)[C@H]1O`, the “activity change, negative = inhibition” value was 2.38% (inactive).

Regarding `C=Cc1ccc(S(=O)(=O)O)cc1`, the “activity change, negative = inhibition” value was -7.49% (inactive).

Consider `O=C(O[C@H]1CN2CCC1CC2)N1CCc2ccccc2[C@@H]1c1ccccc1`, for which the “activity change, negative = inhibition” value was 1.35% (inactive).

For the molecule `CC1=CC(=O)NS(=O)(=O)O1`, the “activity change, negative = inhibition” value is 0% (inactive).

For `Cc1ccc(S(=O)(=O)O)cc1C`, the “activity change, negative = inhibition” value was 0.91% (inactive).

Regarding `CC12CCC(C[N+](C)(CCC[N+](C)(C)C)C1)C2(C)C` (stereo not given), the “activity change, negative = inhibition” value was 0% (inactive).

`N=C(N)c1ccc(/C=C/c2ccc(C(=N)N)cc2O)cc1`: the “activity change, negative = inhibition” value was -10.7% (inactive).

As to `C=CCN1CCCC1CNC(=O)c1cc(S(N)(=O)=O)cc(OC)c1OC` (stereo not given), the “activity change, negative = inhibition” value was 4.49% (inactive).

Regarding `Nc1ncnc2c1ncn2[C@H]1CC[C@@H](CO)O1`, the “activity change, negative = inhibition” value was -4.31% (inactive).

Regarding `CN(C)CCCSc1ccccc1NC(=O)/C=C/c1ccccc1`, the “activity change, negative = inhibition” value is -2.13% (inactive).

As to `C[C@H](N)C(=O)N[C@@H](C)P(=O)(O)O`, the “activity change, negative = inhibition” value is -0.703% (inactive).

`C[C@H](O)CN(C)C`: the “activity change, negative = inhibition” value is -1.72% (inactive).

Take `C=CC(=O)O`: the “activity change, negative = inhibition” value was -0.601% (inactive).

Consider `NCC[C@H](O)C(=O)N[C@@H]1C[C@H](N)[C@@H](O[C@H]2O[C@H](CN)CC[C@H]2N)[C@H](O)[C@H]1O[C@H]1O[C@H](CO)[C@@H](O)[C@H](N)[C@H]1O`, for which the “activity change, negative = inhibition” value was 7.52% (inactive).

Regarding `c1ccc2c(c1)Sc1ccccc1N2CCN1CCCC1`, the “activity change, negative = inhibition” value was 0% (inactive).

For the molecule `CC(C)[C@H](N)C(=O)OCC(CO)OCn1cnc2c(=O)[nH]c(N)nc21` (stereo not given in full), the “activity change, negative = inhibition” value is -1.92% (inactive).

`CCC(Cc1c(I)cc(I)c(O)c1I)C(=O)O` (stereo not given): the “activity change, negative = inhibition” value was 20.5% (inactive).

Consider `Cc1ccc(S(=O)(=O)NCl)cc1`, for which the “activity change, negative = inhibition” value was -8.47% (inactive).

As to `C=C1C(CCl)(CCl)C2(Cl)C(Cl)C(Cl)C1(Cl)C2(Cl)Cl` (stereo not given), the “activity change, negative = inhibition” value was -0.666% (inactive).

For `COC1=C(OC)C(=O)C(C/C=C(\C)CC/C=C(\C)CC/C=C(\C)CC/C=C(\C)CC/C=C(\C)CC/C=C(\C)CC/C=C(\C)CC/C=C(\C)CC/C=C(\C)CCC=C(C)C)=C(C)C1=O`, the “activity change, negative = inhibition” value is -0.31% (inactive).

Turning to `Cc1cccc(C)c1NC(=O)C1CCCCN1C` (stereo not given), the “activity change, negative = inhibition” value is 7.66% (inactive).

As for `Cc1c(C)c2c(c(C)c1OC(=O)CCC(=O)O)CC[C@@](C)(CCC[C@H](C)CCC[C@H](C)CCCC(C)C)O2`, the “activity change, negative = inhibition” value was -0.925% (inactive).

Take `O=C(O)COc1ccc(CCNS(=O)(=O)c2ccccc2)s1`: the “activity change, negative = inhibition” value was -11.1% (inactive).

As to `Oc1cc(O)cc(O)c1`, the “activity change, negative = inhibition” value is -0.381% (inactive).

In the case of `ClC(Cl)Cl`, the “activity change, negative = inhibition” value is -0.498% (inactive).

On to `Cc1cccc(C)c1NC(=O)NC1=CCCN1C`, for which the “activity change, negative = inhibition” value is -3.07% (inactive).

Turning to `O=C(O)[C@H]1C(=CCO)O[C@H]2CC(=O)N12`, the “activity change, negative = inhibition” value was -8.74% (inactive).

As to `CCC(C)[C@@H](N)C(=O)O` (stereo not given in full), the “activity change, negative = inhibition” value was 4.47% (inactive).

In the case of `FCOC(C(F)(F)F)C(F)(F)F`, the “activity change, negative = inhibition” value is -5.94% (inactive).

For the molecule `Cc1ccc(C(C)(C)c2ccc(C)cc2)cc1`, the “activity change, negative = inhibition” value is 1.04% (inactive).

With `CSCCC(N)C(=O)O` (stereo not given), the “activity change, negative = inhibition” value is -4.76% (inactive).

For the molecule `C[C@H]1O[C@@H](O[C@H]2[C@@H](O)C[C@H](O[C@H]3[C@@H](O)C[C@H](O[C@H]4CC[C@@]5(C)[C@H](CC[C@@H]6[C@@H]5C[C@@H](O)[C@]5(C)[C@@H](C7=CC(=O)OC7)CC[C@]65O)C4)O[C@@H]3C)O[C@@H]2C)C[C@H](O)[C@@H]1O`, the “activity change, negative = inhibition” value was 7.41% (inactive).

Take `CCOc1ccc(S(=O)(=O)O)c2cccnc12`: the “activity change, negative = inhibition” value was 7.21% (inactive).

`CNC(=O)c1c(I)c(C(=O)NCC(=O)Nc2c(I)c(C(=O)O)c(I)c(C(=O)NCCO)c2I)c(I)c(N(C)C(C)=O)c1I`: the “activity change, negative = inhibition” value was 4.1% (inactive).

`Cc1ncc(COP(=O)(O)O)c(CN)c1O`: the “activity change, negative = inhibition” value is 20.5% (inactive).

In the case of `O=C(O)COc1ccccc1/C=N/NC(=O)c1ccncc1`, the “activity change, negative = inhibition” value is -9.63% (inactive).

Take `CN1C(=O)OC(C)(C)C1=O`: the “activity change, negative = inhibition” value is 4.53% [at 24.3 µM] (inactive).

For `COC(=O)C(CN)c1c[nH]c2ccc(OC)cc12` (stereo not given), the “activity change, negative = inhibition” value is 0% (inactive).

On to `O=C(O)/C=C/c1ccccc1`, for which the “activity change, negative = inhibition” value is -3.79% (inactive).
